# Source: the supplement of paper PMC4466140
# Tests used:
# Assay in all cases: SPOT peptide array binding signal intensity (averaged, normalized) (arbitrary units (background-subtracted, floor 0; scale differs between SH3 domains)); higher = stronger binding of the SH3 domain to the peptide
# [1] = biological target: AgAbp1
# Method in brief: (§1)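 Binding signal refers to normalized, background-subtracted spot intensity averaged over replicates, expressed in arbitrary units that differ between domains. GST-fused SH3 domains from four yeast species were incubated at 10 μg/ml overnight at 4°C on cellulose membranes of synthetic 15-mer peptides with cysteines replaced by serines. Bound protein was detected with anti-GST antibody, an HRP anti-mouse secondary and luminol, and quantified with Genespotter.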
# [2] = biological target: AgBbc1
# Method in brief: as §1
# [3] = biological target: AgBem1-D1
# Method in brief: as §1
# [4] = biological target: AgBzz1-D1
# Method in brief: as §1
# [5] = biological target: AgBzz1-D2
# Method in brief: as §1
# [6] = biological target: AgCyk3
# Method in brief: as §1
# [7] = biological target: AgFus1
# Method in brief: as §1
# [8] = biological target: AgHof1
# Method in brief: as §1
# [9] = biological target: AgHse1
# Method in brief: as §1
# [10] = biological target: AgLsb1
# Method in brief: as §1
# [11] = biological target: AgLsb4
# Method in brief: as §1
# [12] = biological target: AgMyo5
# Method in brief: as §1
# [13] = biological target: AgNbp2
# Method in brief: as §1
# [14] = biological target: AgRvs167
# Method in brief: as §1
# [15] = biological target: AgSho1
# Method in brief: as §1
# [16] = biological target: AgSla1-D1-D2
# Method in brief: as §1
# [17] = biological target: AgSla1-D3
# Method in brief: as §1
# [18] = biological target: CaAbp1-D1
# Method in brief: as §1
# [19] = biological target: CaAbp1-D2
# Method in brief: as §1
# [20] = biological target: CaBbc1
# Method in brief: as §1
# [21] = biological target: CaBem1-D1
# Method in brief: as §1
# [22] = biological target: CaBzz1-D1
# Method in brief: as §1
# [23] = biological target: CaBzz1-D2
# Method in brief: as §1
# [24] = biological target: CaCyk3
# Method in brief: as §1
# [25] = biological target: CaFus1
# Method in brief: as §1
# [26] = biological target: CaHof1
# Method in brief: as §1
# [27] = biological target: CaHse1
# Method in brief: as §1
# [28] = biological target: CaLsb1
# Method in brief: as §1
# [29] = biological target: CaLsb4
# Method in brief: as §1
# [30] = biological target: CaMyo5
# Method in brief: as §1
# [31] = biological target: CaNbp2
# Method in brief: as §1
# [32] = biological target: CaRvs167
# Method in brief: as §1
# [33] = biological target: CaRvs167-3
# Method in brief: as §1
# [34] = biological target: CaSho1
# Method in brief: as §1
# [35] = biological target: CaSla1-D1-D2
# Method in brief: as §1
# [36] = biological target: CaSla1-D3
# Method in brief: as §1
# [37] = biological target: ScAbp1
# Method in brief: as §1
# [38] = biological target: ScBbc1
# Method in brief: as §1
# [39] = biological target: ScBem1-D1
# Method in brief: as §1
# [40] = biological target: ScBzz1-D1
# Method in brief: as §1
# [41] = biological target: ScBzz1-D2
# Method in brief: as §1
# [42] = biological target: ScCyk3
# Method in brief: as §1
# [43] = biological target: ScFus1
# Method in brief: as §1
# [44] = biological target: ScHof1
# Method in brief: as §1
# [45] = biological target: ScHse1
# Method in brief: as §1
# [46] = biological target: ScLsb1
# Method in brief: as §1
# [47] = biological target: ScLsb2
# Method in brief: as §1
# [48] = biological target: ScLsb3
# Method in brief: as §1
# [49] = biological target: ScLsb4
# Method in brief: as §1
# [50] = biological target: ScMyo3
# Method in brief: as §1
# [51] = biological target: ScMyo5
# Method in brief: as §1
# [52] = biological target: ScNbp2
# Method in brief: as §1
# [53] = biological target: ScPex13
# Method in brief: as §1
# [54] = biological target: ScRvs167
# Method in brief: as §1
# [55] = biological target: ScSho1
# Method in brief: as §1
# [56] = biological target: ScSla1-D1-D2
# Method in brief: as §1
# [57] = biological target: ScSla1-D3
# Method in brief: as §1
# [58] = biological target: SpAbp1-D1
# Method in brief: as §1
# [59] = biological target: SpBbc1
# Method in brief: as §1
# [60] = biological target: SpBzz1-D1
# Method in brief: as §1
# [61] = biological target: SpBzz1-D2
# Method in brief: as §1
# [62] = biological target: SpCyk3
# Method in brief: as §1
# [63] = biological target: SpHof1
# Method in brief: as §1
# [64] = biological target: SpHof1-2
# Method in brief: as §1
# [65] = biological target: SpHof1-3
# Method in brief: as §1
# [66] = biological target: SpHse1
# Method in brief: as §1
# [67] = biological target: SpLsb1
# Method in brief: as §1
# [68] = biological target: SpLsb4
# Method in brief: as §1
# [69] = biological target: SpMyo1
# Method in brief: as §1
# [70] = biological target: SpNbp2
# Method in brief: as §1
# [71] = biological target: SpPex13
# Method in brief: as §1
# [72] = biological target: SpRvs167
# Method in brief: as §1
# [73] = biological target: SpSla1-D1-D2
# Method in brief: as §1
# [74] = biological target: SpSla1-D3
# Method in brief: as §1
binder,measurement,setting,value
GRSRLFPHSPLGRSS,SPOT peptide array binding signal intensity,[1],93
same,SPOT peptide array binding signal intensity,[2],13.8
same,SPOT peptide array binding signal intensity,[3],88.5
same,SPOT peptide array binding signal intensity,[4],26.5
same,SPOT peptide array binding signal intensity,[5],0.5
same,SPOT peptide array binding signal intensity,[6],0.5
same,SPOT peptide array binding signal intensity,[7],454
same,SPOT peptide array binding signal intensity,[8],14.5
same,SPOT peptide array binding signal intensity,[9],716
same,SPOT peptide array binding signal intensity,[10],0.75
same,SPOT peptide array binding signal intensity,[11],39.5
same,SPOT peptide array binding signal intensity,[12],≤ 0
same,SPOT peptide array binding signal intensity,[13],177
same,SPOT peptide array binding signal intensity,[14],3.42
same,SPOT peptide array binding signal intensity,[15],52.8
same,SPOT peptide array binding signal intensity,[16],26
same,SPOT peptide array binding signal intensity,[17],11.2
same,SPOT peptide array binding signal intensity,[18],491
same,SPOT peptide array binding signal intensity,[19],410
same,SPOT peptide array binding signal intensity,[20],105
same,SPOT peptide array binding signal intensity,[21],35
same,SPOT peptide array binding signal intensity,[22],53.5
same,SPOT peptide array binding signal intensity,[23],39.2
same,SPOT peptide array binding signal intensity,[24],3.5
same,SPOT peptide array binding signal intensity,[25],1070
same,SPOT peptide array binding signal intensity,[26],0.75
same,SPOT peptide array binding signal intensity,[27],11.1
same,SPOT peptide array binding signal intensity,[28],1
same,SPOT peptide array binding signal intensity,[29],≤ 0
same,SPOT peptide array binding signal intensity,[30],≤ 0
same,SPOT peptide array binding signal intensity,[31],539
same,SPOT peptide array binding signal intensity,[32],3.5
same,SPOT peptide array binding signal intensity,[33],43.8
same,SPOT peptide array binding signal intensity,[34],513
same,SPOT peptide array binding signal intensity,[35],76.5
same,SPOT peptide array binding signal intensity,[36],≤ 0
same,SPOT peptide array binding signal intensity,[37],144
same,SPOT peptide array binding signal intensity,[38],≤ 0
same,SPOT peptide array binding signal intensity,[39],57.2
same,SPOT peptide array binding signal intensity,[40],6.5
same,SPOT peptide array binding signal intensity,[41],29.5
same,SPOT peptide array binding signal intensity,[42],91.5
same,SPOT peptide array binding signal intensity,[43],374
same,SPOT peptide array binding signal intensity,[44],≤ 0
same,SPOT peptide array binding signal intensity,[45],2660
same,SPOT peptide array binding signal intensity,[46],≤ 0
same,SPOT peptide array binding signal intensity,[47],≤ 0
same,SPOT peptide array binding signal intensity,[48],212
same,SPOT peptide array binding signal intensity,[49],1.5
same,SPOT peptide array binding signal intensity,[50],0.25
same,SPOT peptide array binding signal intensity,[51],≤ 0
same,SPOT peptide array binding signal intensity,[52],294
same,SPOT peptide array binding signal intensity,[53],≤ 0
same,SPOT peptide array binding signal intensity,[54],12.3
same,SPOT peptide array binding signal intensity,[55],1020
same,SPOT peptide array binding signal intensity,[56],224
same,SPOT peptide array binding signal intensity,[57],1.25
same,SPOT peptide array binding signal intensity,[58],186
same,SPOT peptide array binding signal intensity,[59],2
same,SPOT peptide array binding signal intensity,[60],255
NTMKKRPAPPSLPSL,SPOT peptide array binding signal intensity,[1],93
same,SPOT peptide array binding signal intensity,[2],21
same,SPOT peptide array binding signal intensity,[3],405
same,SPOT peptide array binding signal intensity,[4],152
same,SPOT peptide array binding signal intensity,[5],240
same,SPOT peptide array binding signal intensity,[6],≤ 0
same,SPOT peptide array binding signal intensity,[7],375
same,SPOT peptide array binding signal intensity,[8],286
same,SPOT peptide array binding signal intensity,[9],641
same,SPOT peptide array binding signal intensity,[10],15.5
same,SPOT peptide array binding signal intensity,[11],61.5
same,SPOT peptide array binding signal intensity,[12],66.5
same,SPOT peptide array binding signal intensity,[13],384
same,SPOT peptide array binding signal intensity,[14],3.33
same,SPOT peptide array binding signal intensity,[15],496
same,SPOT peptide array binding signal intensity,[16],114
same,SPOT peptide array binding signal intensity,[17],59.8
same,SPOT peptide array binding signal intensity,[18],1570
same,SPOT peptide array binding signal intensity,[19],892
same,SPOT peptide array binding signal intensity,[20],151
same,SPOT peptide array binding signal intensity,[21],279
same,SPOT peptide array binding signal intensity,[22],2650
same,SPOT peptide array binding signal intensity,[23],952
same,SPOT peptide array binding signal intensity,[24],13.5
same,SPOT peptide array binding signal intensity,[25],1380
same,SPOT peptide array binding signal intensity,[26],0.5
same,SPOT peptide array binding signal intensity,[27],262
same,SPOT peptide array binding signal intensity,[28],6
same,SPOT peptide array binding signal intensity,[29],589
same,SPOT peptide array binding signal intensity,[30],137
same,SPOT peptide array binding signal intensity,[31],1280
same,SPOT peptide array binding signal intensity,[32],89
same,SPOT peptide array binding signal intensity,[33],1.25
same,SPOT peptide array binding signal intensity,[34],1700
same,SPOT peptide array binding signal intensity,[35],648
same,SPOT peptide array binding signal intensity,[36],246
same,SPOT peptide array binding signal intensity,[37],30
same,SPOT peptide array binding signal intensity,[38],4.5
same,SPOT peptide array binding signal intensity,[39],1
same,SPOT peptide array binding signal intensity,[40],134
same,SPOT peptide array binding signal intensity,[41],59
same,SPOT peptide array binding signal intensity,[42],11
same,SPOT peptide array binding signal intensity,[43],457
same,SPOT peptide array binding signal intensity,[44],19.5
same,SPOT peptide array binding signal intensity,[45],1410
same,SPOT peptide array binding signal intensity,[46],29.5
same,SPOT peptide array binding signal intensity,[47],≤ 0
same,SPOT peptide array binding signal intensity,[48],344
same,SPOT peptide array binding signal intensity,[49],130
same,SPOT peptide array binding signal intensity,[50],350
same,SPOT peptide array binding signal intensity,[51],287
same,SPOT peptide array binding signal intensity,[52],383
same,SPOT peptide array binding signal intensity,[53],310
same,SPOT peptide array binding signal intensity,[54],64.5
same,SPOT peptide array binding signal intensity,[55],837
same,SPOT peptide array binding signal intensity,[56],234
same,SPOT peptide array binding signal intensity,[57],521
same,SPOT peptide array binding signal intensity,[58],78.5
same,SPOT peptide array binding signal intensity,[59],3
same,SPOT peptide array binding signal intensity,[60],1170
same,SPOT peptide array binding signal intensity,[61],257
same,SPOT peptide array binding signal intensity,[62],2
same,SPOT peptide array binding signal intensity,[63],144
same,SPOT peptide array binding signal intensity,[64],41.8
same,SPOT peptide array binding signal intensity,[65],227
same,SPOT peptide array binding signal intensity,[66],602
same,SPOT peptide array binding signal intensity,[67],12.2
same,SPOT peptide array binding signal intensity,[68],788
same,SPOT peptide array binding signal intensity,[69],196
same,SPOT peptide array binding signal intensity,[70],308
same,SPOT peptide array binding signal intensity,[71],55
same,SPOT peptide array binding signal intensity,[72],110
same,SPOT peptide array binding signal intensity,[73],15
same,SPOT peptide array binding signal intensity,[74],156
